# Test results: PubChem BioAssay
# Calls of active or inactive are those of the source. Unless noted, no rule for the calls is given here.
# Legend:
# [1] = compound effects on lung adenocarcinoma cell viability – A549, calcein-AM fluorescence, 48 h, basal, profiling panel (AID 1162); settings: higher = more signal; also: test concentration not given here
# [2] = compound effects on differentiated 3T3-L1 adipocyte viability – cell-based, 3T3-L1 adipocytes, calcein-AM fluorescence, 48 h, basal, profiling panel (AID 1163); settings: 3T3-L1 adipocytes viability, higher = more signal; also: test concentration not given here
# [3] = compound effects on hepatocellular carcinoma cell viability – HepG2, calcein-AM fluorescence, 48 h, basal, profiling panel (AID 1164); settings: higher = more signal; also: test concentration not given here
# [4] = compound effects on multiple myeloma cell viability – MM1S, calcein-AM fluorescence, 48 h, basal, profiling panel (AID 1165); settings: higher = more signal;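 also: viability of MM1S multiple myeloma cells under basal unstimulated conditions; test concentration not given here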
# [5] = calcein-AM signal in unstimulated myeloma cells – cell-based, calcein-AM fluorescence, 48 h, PK04 Diversity Set, profiling panel (AID 1166); settings: RPMI8226 myeloma viability, higher = more signal;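 also: cells grown under basal conditions without added stimulus; test concentration not given here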
# [6] = JC-1 mitochondrial signal, unstimulated HepG2 cells – cell-based, JC-1 fluorescence, 24 h, 100 nL compound, profiling panel (AID 1167); settings: HepG2 mitochondrial potential, higher = more signal; also: test concentration not given here
# [7] = JC-1 mitochondrial signal, unstimulated adipocytes – cell-based, JC-1 fluorescence, 3T3-L1 adipocytes, 24 h, 100 nL compound, profiling panel (AID 1168); settings: JC-1 mitochondrial fluorescence, higher = more signal, called active from +8 up or from −8 down; also: test concentration not given here
# [8] = JC-1 mitochondrial signal, unstimulated myeloma cells – cell-based, JC-1 fluorescence, RPMI8226, 24 h, 100 nL compound, profiling panel (AID 1169); settings: JC-1 mitochondrial potential fluorescence, higher = more signal; also: test concentration not given here
# [9] = JC-1 mitochondrial signal, unstimulated MM1S myeloma – cell-based, JC-1 fluorescence, 24 h, 100 nL compound, profiling panel (AID 1170); settings: MM1S mitochondrial potential, higher = more signal; also: test concentration not given here
# [10] = resazurin metabolic signal in A549 cells – cell-based, resazurin fluorescence, 24 h, PK04 Diversity Set, profiling panel (AID 1171); settings: A549 viability, higher = more signal, called active from +8 up or from −8 down; also: test concentration not given here
# [11] = resazurin metabolic signal in HepG2 cells – cell-based, resazurin fluorescence, 24 h, PK04 Diversity Set, profiling panel (AID 1172); settings: HepG2 viability, higher = more signal; also: test concentration not given here
# [12] = budding yeast growth changes without added modifier – OD600, strain BY4716, 24 h, basal condition, primary screen (AID 1173); settings: S. cerevisiae BY4716 growth, OD600, 24 h; higher = more signal, called active from +8 up or from −8 down
# [13] = viability profiling in MM1S myeloma cells – cell-based, resazurin fluorescence, basal, 24 h, PK04 Diversity Set, profiling panel (AID 1174); settings: higher = more signal, called active from +8 up or from −8 down; also: test concentration not given here
# [14] = target: Dihydroorotate dehydrogenase (quinone), mitochondrial (Plasmodium falciparum (isolate 3D7)) (UniProt Q08210); assay: inhibition of P. falciparum DHODH – biochemical, C-terminal His tag, absorbance 600 nm, primary screen (AID 1175); settings: PfDHODH enzyme, DCIP absorbance 600 nm; higher = more signal, called active from +8 up or from −8 down;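 also: recombinant parasite enzyme with a five histidine tag at its C terminus; test concentration not given here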
# [15] = inhibition of PAO1 biofilm formation – strain PAO1, LB-PBS medium, absorbance 600 nm, primary screen (AID 1176); also: test concentration not given here; settings: P. aeruginosa PAO1 growth/biofilm, A600, 12 h; higher = more signal
# [16] = growth modulation of vineyard yeast isolate – strain RM11-1a, OD600, basal, 24 h, primary screen (AID 1177);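 also: cultures grown under basal conditions with no added stressor; test concentration not given here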; settings: S. cerevisiae RM11-1a growth, OD600, 24 h; higher = more signal, called active from +8 up or from −8 down
# [17] = growth of efflux-deficient E. coli DRC39 – strain DRC39, OD650, 24 h, E. coli filamentation inducers, primary screen (AID 1178);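 also: growth measured as culture turbidity by optical density at 650 nm; test concentration not given here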; settings: E. coli DRC39 acrAB, higher = more signal, called active from +8 up or from −8 down
# [18] = growth of efflux-deficient E. coli DRC39 – strain DRC39, OD650, 48 h, E. coli filamentation inducers, primary screen (AID 1179);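 also: screen aims at cell division blockers that make cells filament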; settings: E. coli DRC39 delta-acrAB growth, higher = more signal, called active from +8 up or from −8 down
# [19] = viability profiling in RPMI8226 myeloma cells – cell-based, resazurin fluorescence, basal, 24 h, PK04 Diversity Set, profiling panel (AID 1180); settings: higher = more signal;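 also: RPMI8826 multiple myeloma cell line at 5000 cells per well; test concentration not given here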
# [20] = target: E3 ubiquitin-protein ligase XIAP (Homo sapiens) (UniProt P98170); assay: small molecules binding XIAP protein – biophysical, small-molecule microarray, fluorescence 635 nm, primary screen (AID 1181); settings: higher = more signal;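 also: score merges 667 nm emission and signal to noise over triplicate slides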
# Chain of E3 ubiquitin-protein ligase XIAP (Homo sapiens) (P98170 whole entry, looked up): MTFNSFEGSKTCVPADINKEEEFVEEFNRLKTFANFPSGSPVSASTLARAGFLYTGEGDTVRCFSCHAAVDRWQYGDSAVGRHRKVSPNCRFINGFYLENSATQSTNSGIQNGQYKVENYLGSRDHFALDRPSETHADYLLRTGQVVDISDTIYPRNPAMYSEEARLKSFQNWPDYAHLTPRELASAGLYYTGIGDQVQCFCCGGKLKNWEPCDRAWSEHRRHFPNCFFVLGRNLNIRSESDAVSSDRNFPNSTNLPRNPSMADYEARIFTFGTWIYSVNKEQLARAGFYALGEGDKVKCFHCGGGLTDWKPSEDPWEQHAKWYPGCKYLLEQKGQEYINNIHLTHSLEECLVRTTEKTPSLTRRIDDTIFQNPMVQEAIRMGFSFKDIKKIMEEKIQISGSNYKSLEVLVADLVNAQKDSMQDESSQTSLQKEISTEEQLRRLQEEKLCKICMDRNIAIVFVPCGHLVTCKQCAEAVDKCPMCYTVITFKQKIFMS
# Chain of Dihydroorotate dehydrogenase (quinone), mitochondrial (Plasmodium falciparum (isolate 3D7)) (Q08210 whole entry, looked up): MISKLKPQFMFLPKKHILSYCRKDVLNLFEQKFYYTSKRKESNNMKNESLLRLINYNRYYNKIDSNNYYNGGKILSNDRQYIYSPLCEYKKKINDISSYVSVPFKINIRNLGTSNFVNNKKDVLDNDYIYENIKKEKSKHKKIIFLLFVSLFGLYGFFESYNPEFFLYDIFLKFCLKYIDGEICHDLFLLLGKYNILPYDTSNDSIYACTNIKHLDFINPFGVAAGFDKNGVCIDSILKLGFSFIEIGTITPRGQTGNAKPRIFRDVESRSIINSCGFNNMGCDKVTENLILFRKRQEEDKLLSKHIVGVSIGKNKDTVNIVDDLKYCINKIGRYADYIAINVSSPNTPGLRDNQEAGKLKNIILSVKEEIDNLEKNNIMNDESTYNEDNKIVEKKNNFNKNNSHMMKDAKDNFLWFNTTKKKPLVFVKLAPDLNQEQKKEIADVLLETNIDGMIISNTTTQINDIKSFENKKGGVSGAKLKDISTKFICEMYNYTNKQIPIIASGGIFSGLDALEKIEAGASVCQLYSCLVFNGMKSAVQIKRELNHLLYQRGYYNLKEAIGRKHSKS
Compound,z-score [1],z-score [2],z-score [3],z-score [4],z-score [5],z-score [6],z-score [7],z-score [8],z-score [9],z-score [10],z-score [11],z-score [12],z-score [13],composite z-score [14],z-score [15],z-score [16],z-score [17],z-score [18],z-score [19],composite z-score [20]
CCCNC(=O)OC[C@H]1O[C@H](CCON=C[C@@H](NS(=O)(=O)c2ccc(C)cc2)[C@H](C)C=CCC(=O)OC)C=C[C@@H]1Oc1ccc(OC)cc1,-0.321,0.973,-1.18,-0.0312,-0.773,0.421,-2.4 (inactive),-0.806,0.364,0.141 (inactive),-0.765,0.0177 (inactive),0.0958 (inactive),0.216 (inactive),0.311 (inactive),-0.803 (inactive),0.101 (inactive),-0.138 (inactive),0.732,-0.207
CO[C@@H]1COC(=O)CC=C[C@H](C)[C@H](OC)COC(=O)[C@@H]2CCCN2C(=O)CC=C[C@H]1C,-0.125,0.846,-0.138,0.0805,-0.822,1.07,0.332 (inactive),0.114,1.03,-0.541 (inactive),-0.144,-1.17 (inactive),0.918 (inactive),-0.222 (inactive),-1.33 (inactive),-0.203 (inactive),0.422 (inactive),-0.0617 (inactive),0.306,-0.02
O=C(NCCC[N+]1=CC=NC1c1ccccc1)N1CCCc2nc(-c3ccc(Br)cc3)ccc21 (stereo not given),0.478,-1.13,-0.598,-2.52,-0.77,1.13,-0.141 (inactive),0.184,-0.404,0.811 (inactive),0.0392,-2.72 (inactive),-1.04 (inactive),1.01 (inactive),0.508 (inactive),1.6 (inactive),1.11 (inactive),-0.493 (inactive),-0.29,-0.105
COC(=O)[C@H](C)NC(=O)CCC1CC(OC(=O)NCc2cccc3ccccc23)CC2(CCCC(COC(=O)NCc3ccccc3)O2)O1 (stereo not given in full),0.217,0.2,-0.653,0.621,0.769,1.46,0.818 (inactive),0.662,-0.845,2.64 (inactive),2.27,-0.79 (inactive),1.18 (inactive),0.0095 (inactive),-0.376 (inactive),0.136 (inactive),-0.221 (inactive),0.324 (inactive),1.42,-0.123
CC(CCN1CCc2nc(-c3ccccc3)c(-c3ccccc3)cc2C1)=NO[C@H](C)c1cn([C@H](CO)Cc2ccccc2)nn1,0.75,0.23,0.603,-1.31,0.163,2.57,-1.49 (inactive),1.02,0.428,-0.167 (inactive),-0.391,-1.74 (inactive),0.474 (inactive),-1.38 (inactive),0.593 (inactive),-0.222 (inactive),-0.424 (inactive),-1.95 (inactive),0.2,-0.156
COC(=O)[C@H](C)NC(=O)CCC1CC(OC(=O)NCCc2ccc(F)cc2)CC2(CCCC(COC(=O)NCCOc3ccccc3)O2)O1 (stereo not given in full),0.401,-0.506,0.696,0.546,-0.475,1.17,0.00171 (inactive),0.606,-0.0736,0.579 (inactive),0.0903,0.338 (inactive),0.177 (inactive),-0.361 (inactive),-0.0326 (inactive),0.127 (inactive),0.289 (inactive),-0.451 (inactive),-0.0199,-0.114
CC#CCOCCC=C1c2ccccc2[C@@H](OC)[C@@H]1C,0.0337,0.182,0.788,-2.36,-0.234,-0.19,-0.669 (inactive),-0.773,-0.831,0.349 (inactive),0.651,-1.71 (inactive),-0.725 (inactive),-0.412 (inactive),0.204 (inactive),-0.551 (inactive),-0.158 (inactive),0.212 (inactive),0.258,2.61
O=C(NN=C1C[C@@H](O)[C@@H](O)[C@@H]2[C@@H]3C(=O)N(Cc4ccc5c(c4)OCO5)C(=O)[C@@H]3CC[C@@H]12)OCc1ccccc1,-0.592,0.911,-0.423,0.291,-0.531,0.222,0.243 (inactive),0.967,-1.65,0.729 (inactive),0.0352,-1.59 (inactive),0.987 (inactive),-2.65 (inactive),-0.683 (inactive),-1.09 (inactive),0.747 (inactive),-0.715 (inactive),-0.32,-0.152
CCN1C(=O)[C@H]2[C@H]3[C@H](O)[C@H](O)CC(=NOCC[C@@H]4C=C[C@H](OC(C)=O)[C@@H](COC(C)=O)O4)[C@@H]3CC[C@H]2C1=O,1.03,-0.286,-0.296,0.0566,-0.727,-0.301,-0.132 (inactive),0.572,-0.306,-0.774 (inactive),-1.02,0.508 (inactive),-1.85 (inactive),-0.666 (inactive),1.22 (inactive),-0.183 (inactive),0.178 (inactive),-0.0655 (inactive),-1.05,0.134
C[C@]12CCC3c4ccc(OCC5CO5)cc4CCC3C1CC[C@@H]2O (stereo not given in full),0.45,0.277,0.266,-2.59,-1.06,1.15,0.121 (inactive),0.0313,-0.046,2.25 (inactive),0.689,-3.59 (inactive),0.383 (inactive),-0.187 (inactive),0.52 (inactive),1.27 (inactive),-0.424 (inactive),-0.431 (inactive),1.68,-0.148
CCc1cc2c(nc1CC)CCN(CCC(C)=NO[C@@H]1O[C@H](COC(C)=O)[C@@H](OC(C)=O)[C@H](OC(C)=O)[C@H]1OC(C)=O)C2,-0.984,0.776,-0.536,-2.58,-1.14,1.7,-0.325 (inactive),-0.0793,0.0201,-0.223 (inactive),-0.11,-0.334 (inactive),0.164 (inactive),-2.7 (inactive),-0.585 (inactive),-0.567 (inactive),-1.25 (inactive),-1.82 (inactive),-0.387,0.0825
COc1ccc(COC(=O)NN=C2C[C@@H](O)[C@@H](O)[C@@H]3[C@@H]4C(=O)N([C@@H](C)c5ccccc5)C(=O)[C@@H]4CC[C@H]23)cc1,-0.0502,0.155,-0.791,0.145,-0.486,-0.888,-0.653 (inactive),-0.0767,0.493,0.541 (inactive),0.453,-0.111 (inactive),0.334 (inactive),-0.308 (inactive),0.683 (inactive),-0.677 (inactive),-0.267 (inactive),0.197 (inactive),0.818,0.0193
COC(=O)[C@@H]1CC[C@H](C)[C@@H](c2ccc(C)cc2)N1C(=O)c1ccc(C=NOC[C@@H](O)[C@H]2O[C@@H]3OC(C)(C)O[C@@H]3[C@H]2O)cc1,0.685,-0.175,-0.827,-0.546,-0.525,-0.874,-0.269 (inactive),-1,-0.732,-0.089 (inactive),-0.187,-0.318 (inactive),-1.05 (inactive),-0.354 (inactive),0.642 (inactive),-0.168 (inactive),0.507 (inactive),0.577 (inactive),-0.772,-0.173
CCN1C(=O)[C@H]2[C@H]3[C@H](O)[C@H](O)CC(=NO[C@H](C)c4cn([C@@H]5COC[C@H]5O)nn4)[C@@H]3CC[C@H]2C1=O,0.165,-0.736,-0.127,-0.0272,0.215,-0.407,-1.37 (inactive),0.125,-0.11,-0.232 (inactive),-1.28,1.15 (inactive),-0.917 (inactive),0.871 (inactive),1.46 (inactive),0.539 (inactive),0.319 (inactive),-0.787 (inactive),-0.767,-0.124
CC(=O)OC[C@H]1O[C@H](CC=NO[C@@H](C)c2cn([C@H](CO)Cc3ccccc3)nn2)C=C[C@@H]1OC(C)=O,-1.04,-0.0628,-0.453,0.548,-0.812,-0.174,-0.538 (inactive),0.15,-0.76,0.095 (inactive),-0.462,-0.305 (inactive),0.0157 (inactive),-2.87 (inactive),-0.88 (inactive),-0.793 (inactive),-0.645 (inactive),-1.36 (inactive),0.205,-0.434
CC(C)=NOC(C)CN1CCCc2nc(C)c(C)cc21 (stereo not given),0.755,-0.588,0.272,-0.237,0.0977,0.0197,-0.24 (inactive),-0.416,0.226,-0.373 (inactive),-0.249,-0.211 (inactive),-0.0014 (inactive),0.787 (inactive),0.854 (inactive),-0.0702 (inactive),0.0251 (inactive),-0.726 (inactive),-0.572,-0.0676
O=C1C[C@H](c2ccccc2)[C@H](c2ccc(Br)cc2)O1,1.43,0.172,-0.0656,0.342,1.08,1.19,0.268 (inactive),0.563,0.891,-0.317 (inactive),-0.598,-8.77 (active),-0.118 (inactive),-1.24 (inactive),0.605 (inactive),-2.74 (inactive),0.358 (inactive),-1.67 (inactive),0.0497,-0.0438
C=CC[C@@H]1C=C[C@H](Oc2ccc(C)cc2)[C@@H](COC(=O)NCc2cccc3ccccc23)O1,-0.273,0.479,-0.542,-1.41,-1.71,0.294,-0.483 (inactive),0.78,0.147,1.99 (inactive),1.08,-0.469 (inactive),0.841 (inactive),0.438 (inactive),0.119 (inactive),0.74 (inactive),-0.899 (inactive),-0.629 (inactive),0.901,-0.0559
